Values joined by “and” are separate entries in the source; they are usually repeats but may differ in a detail not shown here. Equal values may be shown once. Records with an inconclusive call do not appear. Some compounds were tested as several samples or in several runs, with calls that do not always agree. Active and inactive are the calls of the source. Unless noted, calls come from the whole dose curve; as a rule, active = well fitted curve in the direction sought with a large enough effect in the repeat runs; inconclusive = weak or mixed curves; inactive = no such curve, though single readings can be large; an effect the other way counts as inactive or inconclusive.
Experiments:
[1] = qHTS assay to identify small molecule agonists of the vitamin D receptor (VDR) signaling pathway - cell viability counter screen (AID 743224); note: series mostly up to about 63 µM; % is set by controls: 0 for no effect and ±100 for the full control effect; nearly all actives have a fitted effect of over 50% in size
Method in brief: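 Compounds were pin-transferred onto VDR-bla cells plated 4 h earlier; following 16 h incubation at 37C, cell viability was quantified by CellTiter-Glo luminescence after 30 min at room temperature.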

[2] = qHTS assay to identify small molecule antagonists of the vitamin D receptor (VDR) signaling pathway - cell viability counter screen (AID 743225); note: % is set by controls: 0 for no effect and ±100 for the full control effect; nearly all actives have a fitted effect of over 50% in size
Method in brief: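 Parallel cytotoxicity test: VDR-UAS-bla HEK 293T, 3 nM (final) 1-alpha,25-dihydroxyvitamin D3 with test compound, 16 h, 37C. Endpoint is CellTiter-Glo luminescence in the same wells.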

[3] = qHTS assay to identify small molecule agonists of the NFkB signaling pathway - cell viability counter screen (AID 1159515; calls by dose curve; note: series mostly up to about 61 µM; % is set by controls: 0 for no effect and ±100 for the full control effect; nearly all actives have a fitted effect of over 55% in size)
Method in brief: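 Parallel cytotoxicity counter screen in ME-180 cells carrying an NFkB-response-element beta-lactamase reporter, 2,000 cells/well. Compound exposure lasted 5 hr at 37 C, 5% CO2. Cell viability was quantified by CellTiter-Glo luminescence.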

[4] = qHTS assay to identify small molecule agonists of the endoplasmic reticulum stress response signaling pathway (AID 1159516; active = well fitted activation curve with a large enough effect in the signal ratio in the repeat runs, not every such curve was filed as active; the % refers to the signal ratio; note: % is set by controls: 0 for no effect and ±100 for the full control effect)
Method in brief: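 Using a HeLa line with an ESRE-driven beta-lactamase gene, agonist activity was measured by FRET substrate fluorescence (460 and 530 nm emission) after cells were treated with compounds for 5 hr at 37 C and 5% CO2.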

[5] = qHTS assay to identify small molecule antagonists of the retinoid-related orphan receptor gamma (ROR-gamma) signaling pathway - cell viability counter screen (AID 1159520); note: % is set by controls: 0 for no effect and ±100 for the full control effect; nearly all actives have a fitted effect of over 50% in size
Method in brief: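 Tet-on ROR gamma CHO cells were given compounds for 2 hr, then doxycycline hyclate at 1 uM final, and incubated 16 hr at 37 C. Viability was measured as ATP content by CellTiter-Glo luminescence.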

[6] = target: Nuclear receptor ROR-gamma (Homo sapiens) (UniProt P51449); assay: qHTS assay to identify small molecule antagonists of the retinoid-related orphan receptor gamma (ROR-gamma) signaling pathway (AID 1159521; note: nearly all actives have a fitted effect of over 50% in size; note: potency is the fitted concentration of half-maximal effect)
Method in brief: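 Decreased RORE-driven luciferase luminescence indicates antagonism. Tet-on RORγ CHO cells received compound, then 1 uM final doxycycline 2 h later; signal read after 16 h incubation.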

[7] = qHTS assay to identify small molecule agonists of the AP-1 signaling pathway - cell viability counter screen (AID 1159525; calls by dose curve; note: nearly all actives have a fitted effect of over 55% in size)
Method in brief: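 Same-well cytotoxicity counter screen of the Tox21 10K library in ME-180 cells. The readout is ATP-dependent luminescence after 5 h compound treatment. Data are normalised to DMSO and tetra n-octyl ammonium bromide controls.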

[8] = qHTS assay to identify small molecule agonists of the AP-1 signaling pathway (AID 1159526; calls by dose curve; note: % is set by controls: 0 for no effect and ±100 for the full control effect)
[9] = target: Retinoic acid receptor RXR-alpha (Homo sapiens) (UniProt P19793); assay: qHTS assay to identify small molecule agonists of the RXR signaling pathway (AID 1159527; calls by dose curve; note: nearly all actives have a fitted effect of over 35% in size; note: potency is the fitted concentration of half-maximal effect)
Method in brief: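 16 hr incubation of compound-treated RXR-alpha-UAS-bla HEK 293T cells (2% charcoal-stripped FBS, 37 C) preceded a 2 hr room-temperature LiveBLAzer FRET substrate step and blue/green fluorescence measurement.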

[10] = qHTS assay to identify small molecule agonists of the RXR signaling pathway - cell viability counter screen (AID 1159529)
Method in brief: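 In this parallel viability measure, GeneBLAzer RXR-alpha HEK 293T cells (2% charcoal-stripped FBS) were given a 5 hr preincubation, treated with compounds 16 hr at 37 C, and read by CellTiter-Glo luminescence.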

[11] = qHTS assay to identify small molecule antagonists of the retinoic acid receptor (RAR) signaling pathway (AID 1159552; note: nearly all actives have a fitted effect of over 50% in size; note: potency is the fitted concentration of half-maximal effect)
Method in brief: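 C3RL4 RARE-luc cells, overnight plating; retinol 1 uM final added right after compound; 6 hr 37 C; luciferase read at 30 min RT.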

[12] = qHTS assay to identify small molecule agonists of the retinoic acid receptor (RAR) signaling pathway (AID 1159553); note: % is set by controls: 0 for no effect and ±100 for the full control effect
Method in brief: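 Quantitative high-throughput format: the Tox21 10K library was tested on C3RL4 RARE-luciferase cells for 6 hr at 37 C and 5% CO2, with luminescence measured after a 30 min room-temperature reagent step.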

[13] = qHTS assay to identify small molecule antagonists of the retinoid acid receptor (RAR) signaling pathway - cell viability counter screen (AID 1159551); note: % is set by controls: 0 for no effect and ±100 for the full control effect; nearly all actives have a fitted effect of over 35% in size
Method in brief: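 ATP-based viability, C3RL4 cells, 6 h at 37 C with 1 uM final retinol co-added after compound; luminescence read 30 min post CellTiter-Glo, RT.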

[14] = qHTS assay to identify small molecule agonists of the endoplasmic reticulum stress response signaling pathway - cell viability counter screen (AID 1159517; calls by dose curve)
Method in brief: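 Steps: seed 1,500 ESRE-bla HeLa cells per well; incubate overnight at 37 C, 5% CO2; add compounds in DMSO for 5 hr; run FRET substrate 2 hr RT; add CellTiter-Glo, wait 30 min, read luminescence.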

[15] = qHTS assay to identify small molecule antagonists of the estrogen related receptor (ERR) signaling pathway - cell viability counter screen (AID 1224818);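 note: series mostly up to about 46 µM; viability measured after 17.5 h of compound exposure; % is set by controls: 0 for no effect and ±100 for the full control effect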
Method in brief: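 Quantitative high-throughput viability counter screen in ERR cells. Compounds (DMSO) incubated 17.5 h at 37 C; read-out was CellTiter-Fluor fluorescence.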

[16] = qHTS assay to identify small molecule antagonists of the estrogen related receptor (ERR) signaling pathway (AID 1224819)
Method in brief: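 ERR reporter cell line (NTP) plated at 2,000 cells/well, settled 6 h at 37C/5% CO2, then exposed to LOPAC compounds for 18 h at 37C. One-Glo luciferase luminescence read after 30 min at room temperature.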

[17] = qHTS assay to identify small molecule agonists of the estrogen related receptor (ERR) signaling pathway (AID 1224820); note: % is set by controls: 0 for no effect and ±100 for the full control effect
Method in brief: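 Following a 6 h settling period, 2,000 ERR cells per well receive DMSO-dissolved compounds by pin tool and incubate 18 h at 37 C; agonist activity is scored from One-Glo luminescence read 30 min post-addition.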

[18] = qHTS assay to identify small molecule antagonists of the estrogen related receptor signaling pathway with the pleiotropic PPARgamma coactivator (PGC) cell viability counter screen (AID 1224822)
Method in brief: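 Cytotoxicity in the PGC/ERR cell line is assessed with CellTiter-Fluor, read as fluorescence intensity 30 min after reagent addition, following 17.5 h compound treatment at 37 C.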

[19] = qHTS assay to identify small molecule agonists of the estrogen related receptor signaling pathway with the pleiotropic PPARgamma coactivator (PGC) (AID 1224823); note: % is set by controls: 0 for no effect and ±100 for the full control effect
Method in brief: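 In this quantitative high-throughput screen, an 18 h, 37 C treatment of PGC/ERR cells with compounds in DMSO preceded a One-Glo luminescence read taken after 30 min at room temperature.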

Retinoic acid receptor RXR-alpha (Homo sapiens), sequence (P19793 whole entry, looked up): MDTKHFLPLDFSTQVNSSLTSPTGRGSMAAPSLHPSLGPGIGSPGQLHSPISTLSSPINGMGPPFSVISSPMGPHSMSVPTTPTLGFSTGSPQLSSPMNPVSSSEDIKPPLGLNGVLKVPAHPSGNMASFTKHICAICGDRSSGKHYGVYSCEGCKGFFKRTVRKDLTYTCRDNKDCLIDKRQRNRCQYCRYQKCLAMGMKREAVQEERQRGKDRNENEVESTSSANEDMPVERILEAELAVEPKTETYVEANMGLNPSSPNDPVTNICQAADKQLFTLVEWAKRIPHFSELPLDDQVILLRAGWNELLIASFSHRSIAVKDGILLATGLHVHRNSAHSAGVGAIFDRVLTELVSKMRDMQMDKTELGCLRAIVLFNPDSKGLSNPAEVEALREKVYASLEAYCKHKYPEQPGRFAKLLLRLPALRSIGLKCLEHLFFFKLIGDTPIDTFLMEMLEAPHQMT

CCBr
inactive: Potency [1] | Potency [2] | Potency [3] | outcome [4] | Potency [5] | Potency [6] | Potency [7] | outcome [8] | Potency [9] | Potency [10] | Potency [11] | Potency [12]

O=[N+]([O-])C(Br)(CO)CO
inactive: outcome [4] | Potency [7]
active: Potency [6] 48.6 µM

C/C=C/C=O
inactive: Potency [1] | Potency [2] | outcome [4] | Potency [5] | Potency [6] | Potency [7] | outcome [8] | Potency [9] | Potency [10] | Potency [13] | Potency [11] | Potency [12]

CCOC(=O)[C@]1(c2ccccc2)Oc2ccccc2[C@@H]1N
inactive: Potency [14] | Potency [6] | Potency [7] | Potency [10] | Potency [13] | Potency [11] | Potency [12]

COC1=CC(=O)O[C@@H](CCc2ccccc2)C1
inactive: Potency [1] | Potency [2] | outcome [4] | Potency [14] | Potency [6] | Potency [7] | outcome [8] | Potency [13] | Potency [11] | Potency [12]

CC(c1ccc(O)cc1)(c1ccc(O)cc1)c1ccc(O)cc1
inactive: Potency [2] | Potency [3] | outcome [4] | Potency [14] | Potency [5] | Potency [9] | Potency [13] | Potency [12]
active: Potency [11] 61.1 µM

NCC(CC(=O)O)c1ccc(Cl)cc1 (stereo not given)
inactive: activity change, negative = cytotoxicity [1] 15.2% [at 0.55 µM] | viability change, negative = cytotoxic [2] 6.5% [at 0.628 µM] | activity, negative = cytotoxicity [5] -1.2% [at 0.349 µM] | activity change, negative = inhibition [6] 4.26% [at 0.35 µM] | viability change, negative = cytotoxic [7] -1.57% [at 0.29 µM] | activation [8] -1.64% [at 0.29 µM] | activation [9] 1.21% [at 0.29 µM] | activity change, negative = cytotoxicity [10] 15% [at 0.29 µM] | activity change, negative = cytotoxicity [13] -0.97% [at 0.349 µM] | outcome [15] | outcome [16] | outcome [17] | Potency [18] | outcome [19]

C=CC(=O)NCNC(=O)C=C
active: Potency [9] 4.35 µM
inactive: Potency [1] | Potency [14] | Potency [5] | outcome [8] | Potency [13] | outcome [15] | outcome [16] | Potency [18] | outcome [19]

Clc1cccc(SC2CCNCC2)n1
inactive: Potency [1] | Potency [2] | outcome [4] | Potency [14] | Potency [5] | Potency [6] | outcome [8] | Potency [9] | Potency [10] | Potency [13] | Potency [11] | Potency [12]

CCn1cc[n+](C)c1
inactive: Potency [1] | Potency [2] | Potency [3] | Potency [14] | Potency [5] | Potency [7] | outcome [8] | Potency [13]
inactive and 19.8 µM (active): Potency [9]

COc1cc(CC(C)N)cc2c1OCO2 (stereo not given)
inactive: Potency [1] | Potency [2] | Potency [14] | Potency [5] | Potency [6] | Potency [7] | outcome [8] | Potency [9] | Potency [10] | Potency [13] | Potency [11] | Potency [12]
